Most compounds without a hit are left out; they make up all but 3.8% or so of the library.
TGFb SMAD3 inh – qHTS for Inhibitors of TGF-b | AID 588855, 2011 | hit rate 1.2% among 410,000 | HepG2 CAGA-GFP TGF-b/SMAD3 reporter, GFP fluorescence, 18 h; TGF-beta stimulated, 500 pg/mL final | Potency, µM (doses to about 46.1 µM), inactives show at the top dose activity, negative = inhibition, actives largely listed as inhibitors; note: % is set by controls: 0 for no effect and ±100 for the full control effect; nearly all actives have a fitted effect of over 65% in size
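Inhibition was scored as loss of TGF-beta-induced (500 pg/mL final, 18 hours, 37 degrees C) GFP in HEPG2 cells carrying a CAGA-GFP reporter, in DMEM with 1% FBS. Well GFP was summed per cell; Activity was normalised to unstimulated and stimulated DMSO wells, then concentration-response fitting.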
HT1080NT lethal – qHTS for induction of synthetic lethality in tumor cells producing 2HG: qHTS for the HT-1080-NT fibrosarcoma cell line; HT-1080-NT fibrosarcoma viability, CellTiter-Glo ATP luminescence, 48 h; Potency, µM (top dose mostly 46.1 µM), for the others: top-dose activity, negative = less viability, most hits filed as cytotoxic; hit rate 1.6% among 360,000;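 note: NT is the 2HG producing partner of a matched IDH1 knockdown line; 0% = DMSO-treated cells and -100% = media-only wells without cells; nearly all actives have a fitted effect of over 55% in size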
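HT-1080-NT fibrosarcoma cells (2HG-overproducing), 750 cells/well in RPMI with 5% FBS, dosed after 2 h and incubated 48 h at 37C. CellTiter-Glo luminescence normalized to DMSO and no-cell wells; concentration-response curves fitted and classed.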
ATXN viability – Viability Counterscreen for Primary qHTS for Inhibitors of ATXN expression; S2 cells (HEK-293 line with an ATXN2-luciferase reporter) viability, CellTiter-Fluor protease fluorescence, 24 h; Potency, µM (series often up to 56.7 µM), actives largely listed as cytotoxic; hit rate 0.49% among 400,000; AID 651635, 2014; note: nearly all actives have a fitted effect of over 40% in size
ATXN2 expr inh – Primary qHTS for Inhibitors of ATXN expression; Potency, µM (top dose mostly 57 µM), inactives show top-dose activity change, negative = inhibition, usual class: inhibitors; HEK-293 ATXN2-luciferase reporter, luminescence, 24 h; hit rate 0.72% among 360,000; AID 1745845, 2022; note: % is set by controls: 0 for no effect and ±100 for the full control effect; nearly all actives have a fitted effect of over 55% in size
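qHTS (up to 57 uM final) was run with 24 h compound exposure of reporter cells at 37 °C. Each well was multiplexed: SteadyGlo luminescence measured ATXN2-luciferase expression after a fluorogenic Gly-Phe-AFC viability readout (25 uM final).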
HepG2 viability – qHTS for Inhibitors of TGF-b: Cytotox Counterscreen; Potency, µM (titrated, usually from 46.1 µM), without a hit: at the highest dose activity change, negative = cytotoxicity, usual class: cytotoxic; HepG2 CAGA-GFP viability, ATP luminescence, 18 h; hit rate 0.76% among 410,000
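HepG2 CAGA-GFP cells (1000/well, DMEM with 1% FBS) received compound, then TGF-beta at 500 pg/mL final, and were incubated 18 hours at 37 degrees C. Viability was read by CellTiter-Glo luminescence. Media-only wells were set as complete cell-killing and DMSO as no toxicity.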
HT1080 IDH1KD tx – qHTS for induction of synthetic lethality in tumor cells producing 2HG: qHTS for the HT-1080-IDH1KD cell line; HT-1080 IDH1 knockdown viability, ATP luminescence, 48 h; Potency, µM (series often up to 46.1 µM), for the others: at the top dose activity, negative = toxicity, hits mostly cytotoxic; hit rate 2% among 360,000;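 note: 0% = DMSO wells and -100% = cell-free medium wells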
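Cytotoxicity counter-line: IDH1KD HT-1080, 48 h, CellTiter-Glo. Curves classed by r2, magnitude and activity.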
The depositor's hits bear a star; i = inactive; ? = inconclusive; nt = no result shown. Calls come from the whole dose curve; as a rule, active = well fitted curve in the direction sought with a large enough effect; inconclusive = small, poorly fitted or top-dose-only effect, or another doubt; inactive = no such curve, though single readings can be large; an effect the other way counts as inactive or inconclusive. Potency is the fitted concentration of half-maximal effect.

SMILES	TGFb SMAD3 inh	HT1080NT lethal	ATXN viability	ATXN2 expr inh	HepG2 viability	HT1080 IDH1KD tx
CCOP(=O)(OCC)c1nc(-c2ccc(Cl)cc2Cl)oc1N1CCCCC1	?	18µM*	i	-31%	8%	23µM*
CCCn1c(CN2CCN(C(=O)OCC)CC2)nc2cc(NC(=O)CC)ccc21	?	7.3µM*	i	-21%	1%	5.8µM*
COc1ccc2nc3cc(Cl)ccc3c(Nc3cc(C(C)C)c(O)cc3C)c2c1	?	21µM*	?	?	-70%	?
CCOCCCNC(=O)NC(CCC(C)C)c1c(-n2cccc2)sc2c1CCN(C)C2 (stereo not drawn)	7%	nt	nt	nt	-1%	nt
N#Cc1ccccc1Cn1c(=O)n(CCCC(=O)NCc2ccccc2Cl)c(=O)c2ccccc21	0%	nt	nt	nt	-16%	nt
Cc1ccc(S(=O)(=O)N2CCN(c3nc(-c4cncnc4)nc4ccccc34)CC2)cc1	nt	-1%	nt	nt	nt	1%
CC1(C)OC(=O)Nc2ccc(Br)cc21	nt	nt	i	19%	nt	nt
COC(=O)CN(c1cc(Cl)ccc1OC)S(=O)(=O)c1ccc(C)cc1	6%	18µM*	i	-20%	-39%	16µM*
Cc1cc(C(=O)N/N=C/c2ccc(N(C)C)cc2)c2ccccc2n1	-10%	3.7µM*	?	?	-2%	3.3µM*
C[C@H](CO)N1C[C@H](C)[C@@H](CN(C)C(=O)Nc2ccccc2)Oc2cc(Br)ccc2S1(=O)=O	15%	-9%	i	-10%	-14%	-9%
COc1cccc(C2=CC(c3cccs3)n3nnnc3N2)c1 (stereo not drawn)	20%	8.2µM*	i	28%	-8%	8.2µM*
C=CCn1cccc(/C=C/C(=O)c2ccc(C(C)(C)C)cc2)c1=S	?	?	nt	25µM*	-108%	-19%
COc1ccc(C2=Nn3c(nnc3-c3ccccc3F)SC2)cc1OC1CCOC1 (stereo not drawn)	-15%	nt	?	1%	1%	nt
Cc1ccc(C)c(OCCn2cc(C(=O)O)c3ccccc32)c1	0%	-24%	i	2%	-19%	-6%
O=C(N/N=C/c1ccc([N+](=O)[O-])s1)C(O)c1ccccc1 (stereo not drawn)	7.9µM*	?	?	?	7.9µM*	?
Cc1ccc(S(=O)(=O)Nc2ccc3cc([N+](=O)[O-])ccc3c2[N+](=O)[O-])cc1	?	2.6µM*	?	?	-16%	?
CCOc1ccc(C(=O)Nc2ccc3nc(Nc4cccc(C(F)(F)F)c4)cc(C)c3c2)cc1OCC	9%	nt	i	4%	4%	nt
CC1(C)CC(=O)C2=C(C1)c1c(ccc3ccccc13)NC2c1ccc(OCC(=O)O)cc1 (stereo not drawn)	0%	-2%	nt	nt	1%	2%
COc1cccc(C2(CC(=O)N3CCN(c4nonc4C)CC3)CC(=O)N(C3CCCC3)C2=O)c1 (stereo not drawn)	nt	nt	i	nt	nt	nt
CC(=O)NNC(=O)c1[nH]c2ccc(Br)cc2c1-c1ccccc1	?	?	i	0%	-15%	?
CC/C(C)=N/Nc1cccc([N+](=O)[O-])c1	-8%	?	i	?	-4%	9.2µM*
O=C(Nc1ccccc1O)c1c(O)c2c([nH]c1=O)CCCC2	13µM*	?	?	87%	-57%	?
CCN(CC)C1CCCCC1NS(=O)(=O)c1ccc(Cl)cc1 (stereo not drawn)	0%	11%	i	-10%	-5%	1%

Compound activity (PubChem BioAssay)
